Among all 5,500 compounds or so, about 2,000 (36%) were called active. About 18% were inconclusive and are not listed. Rule as the data show it: active = normalized growth mostly below about 0.91 (no sharp cut-off); inconclusive = no clear call, values can overlap the other calls; inactive = mostly above about 0.92. The list shows a part of the results.
Assay: chemical genetic growth profiling, strain panel (AID 1159580);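 also: tested at 20 µM; growth read once vehicle control cultures reached saturation at 30 °C; 1 = growth at the plate median or of vehicle wells; lower values mean less growth of the strain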
Details: growth OD

Measured: normalized growth

Nc1ccn(C2O[C@H](CO)[C@@H](O)[C@@H]2O)c(=O)n1 (stereo partly drawn)
inactive: S. cerevisiae deletion strains, locus YKL009W, strain mrt4, stronger effect = lower value 0.992 | S. cerevisiae deletion strains, locus YKL068W, stronger effect = lower value 0.994 | S. cerevisiae deletion strains, locus YKL085W, strain MDH1 (second series), stronger effect = lower value 1 | S. cerevisiae deletion strains, locus YKL085W, strain MDH1, stronger effect = lower value 1 | S. cerevisiae deletion strains, locus YKL160W, strain elf1, stronger effect = lower value 1.05 | S. cerevisiae deletion strains, locus YKL190W, strain CNB1, stronger effect = lower value 1.01 | S. cerevisiae deletion strains, locus YKR001C, strain vps1, stronger effect = lower value 1.01 | S. cerevisiae deletion strains, locus YKR026C, strain gcn3, stronger effect = lower value 0.999 | S. cerevisiae deletion strains, locus YKR091W, strain srl3, stronger effect = lower value 0.997 | S. cerevisiae deletion strains, locus YLL001W, strain dnm1, stronger effect = lower value 1.07 | S. cerevisiae deletion strains, locus YLL026W, stronger effect = lower value 0.994 | S. cerevisiae deletion strains, locus YLL041C, strain sdh2, stronger effect = lower value 0.981 | S. cerevisiae deletion strains, locus YLR027C, strain aat2, stronger effect = lower value 0.993 | S. cerevisiae deletion strains, locus YLR039C, strain RIC1, stronger effect = lower value 1.03 | S. cerevisiae deletion strains, locus YLR058C, strain SHM2, stronger effect = lower value 1.01 | S. cerevisiae deletion strains, locus YLR102C, strain apc9, stronger effect = lower value 0.977 | S. cerevisiae deletion strains, locus YLR113W, strain HOG1, stronger effect = lower value 1.04 | S. cerevisiae deletion strains, locus YLR221C, strain rsa3, stronger effect = lower value 1.06 | S. cerevisiae deletion strains, locus YLR258W, strain gsy2, stronger effect = lower value 1.02 | S. cerevisiae deletion strains, locus YLR262C, strain YPT6 (second series), stronger effect = lower value 1 | S. cerevisiae deletion strains, locus YLR262C, strain YPT6, stronger effect = lower value 1.01 | S. cerevisiae deletion strains, locus YLR268W, strain sec22, stronger effect = lower value 0.992 | S. cerevisiae deletion strains, locus YLR320W, strain mms22, stronger effect = lower value 1.06 | S. cerevisiae deletion strains, locus YLR330W, strain CHS5, stronger effect = lower value 1.01 | S. cerevisiae deletion strains, locus YLR342W, strain FKS1 (second series), stronger effect = lower value 1.02 | S. cerevisiae deletion strains, locus YLR342W, strain FKS1, stronger effect = lower value 0.994 | S. cerevisiae deletion strains, locus YLR357W, strain rsc2, stronger effect = lower value 0.988 | S. cerevisiae deletion strains, locus YLR370C, strain arc18, stronger effect = lower value 1.01 | S. cerevisiae deletion strains, locus YLR371W, strain rom2, stronger effect = lower value 0.995 | S. cerevisiae deletion strains, locus YLR384C, strain iki3, stronger effect = lower value 1 | S. cerevisiae deletion strains, locus YLR418C, strain cdc73, stronger effect = lower value 0.966 | S. cerevisiae deletion strains, locus YML016C, strain PPZ1, stronger effect = lower value 1.01 | S. cerevisiae deletion strains, locus YML032C, strain rad52, stronger effect = lower value 1.01 | S. cerevisiae deletion strains, locus YML120C, strain ndi1, stronger effect = lower value 1.02 | S. cerevisiae deletion strains, locus YML124C, strain tub3, stronger effect = lower value 0.988 | S. cerevisiae deletion strains, locus YMR058W, strain fet3, stronger effect = lower value 0.997 | S. cerevisiae deletion strains, locus YMR078C, strain ctf18, stronger effect = lower value 0.992 | S. cerevisiae deletion strains, locus YMR125W, strain sto1, stronger effect = lower value 0.996 | S. cerevisiae deletion strains, locus YMR129W, stronger effect = lower value 0.979 | S. cerevisiae deletion strains, locus YMR205C, strain PFK2, stronger effect = lower value 1.04 | S. cerevisiae deletion strains, locus YMR223W, strain ubp8, stronger effect = lower value 0.995 | S. cerevisiae deletion strains, locus YMR231W, strain pep5, stronger effect = lower value 0.989 | S. cerevisiae deletion strains, locus YMR263W, strain SAP30, stronger effect = lower value 1 | S. cerevisiae deletion strains, locus YMR307W, strain GAS1, stronger effect = lower value 1.04 | S. cerevisiae deletion strains, locus YNL067W, strain RPL9B, stronger effect = lower value 1 | S. cerevisiae deletion strains, locus YNL071W, strain lat1, stronger effect = lower value 0.977 | S. cerevisiae deletion strains, locus YNL128W, strain TEP1, stronger effect = lower value 1.02 | S. cerevisiae deletion strains, locus YNL183C, strain NPR1, stronger effect = lower value 0.964 | S. cerevisiae deletion strains, locus YNL209W, strain ssb2, stronger effect = lower value 0.994 | S. cerevisiae deletion strains, locus YNL233W, strain BNI4, stronger effect = lower value 0.991 | S. cerevisiae deletion strains, locus YNL248C, strain rpa49, stronger effect = lower value 0.993 | S. cerevisiae deletion strains, locus YNL250W, strain rad50, stronger effect = lower value 0.994 | S. cerevisiae deletion strains, locus YNL271C, strain bni1, stronger effect = lower value 0.996 | S. cerevisiae deletion strains, locus YNL298W, strain CLA4, stronger effect = lower value 0.998 | S. cerevisiae deletion strains, locus YNL307C, strain MCK1, stronger effect = lower value 0.997 | S. cerevisiae deletion strains, locus YNL322C, strain KRE1 (second series), stronger effect = lower value 1.01 | S. cerevisiae deletion strains, locus YNR049C, strain mso1, stronger effect = lower value 0.989 | S. cerevisiae deletion strains, locus YNR052C, strain pop2, stronger effect = lower value 0.996 | S. cerevisiae deletion strains, locus YOL006C, strain TOP1, stronger effect = lower value 1.05 | S. cerevisiae deletion strains, locus YOL012C, strain htz1 1.42 | S. cerevisiae deletion strains, locus YOL147C, strain pex11, stronger effect = lower value 0.992 | S. cerevisiae deletion strains, locus YOR001W, strain rrp6, stronger effect = lower value 0.933 | S. cerevisiae deletion strains, locus YOR061W, strain CKA2, stronger effect = lower value 1.01 | S. cerevisiae deletion strains, locus YOR069W, strain VPS5, stronger effect = lower value 1.01 | S. cerevisiae deletion strains, locus YOR070C, strain gyp1, stronger effect = lower value 0.993 | S. cerevisiae deletion strains, locus YOR080W, strain dia2, stronger effect = lower value 0.992 | S. cerevisiae deletion strains, locus YOR083W, strain WHI5, stronger effect = lower value 1.06 | S. cerevisiae deletion strains, locus YOR106W, strain vam3, stronger effect = lower value 1.08 | S. cerevisiae deletion strains, locus YOR136W, strain idh2, stronger effect = lower value 1 | S. cerevisiae deletion strains, locus YOR144C, strain elg1, stronger effect = lower value 1 | S. cerevisiae deletion strains, locus YOR184W, strain ser1, stronger effect = lower value 0.997 | S. cerevisiae deletion strains, locus YOR231W, strain MKK1, stronger effect = lower value 1.03 | S. cerevisiae deletion strains, locus YOR265W, strain rbl2, stronger effect = lower value 1 | S. cerevisiae deletion strains, locus YOR270C, strain vph1, stronger effect = lower value 1.05 | S. cerevisiae deletion strains, locus YOR290C, strain snf2, stronger effect = lower value 1.02 | S. cerevisiae deletion strains, locus YOR316C, strain cot1, stronger effect = lower value 0.993 | S. cerevisiae deletion strains, locus YPL051W, strain arl3, stronger effect = lower value 1.04 | S. cerevisiae deletion strains, locus YPL078C, strain atp4, stronger effect = lower value 1.04 | S. cerevisiae deletion strains, locus YPL106C, strain sse1, stronger effect = lower value 1.01 | S. cerevisiae deletion strains, locus YPL240C, strain hsp82, stronger effect = lower value 1.01 | S. cerevisiae deletion strains, locus YPL241C, strain CIN2, stronger effect = lower value 1.01 | S. cerevisiae deletion strains, locus YPL256C, strain CLN2, stronger effect = lower value 1.03 | S. cerevisiae deletion strains, locus YPR119W, strain clb2, stronger effect = lower value 0.986 | S. cerevisiae deletion strains, locus YPR141C, strain kar3, stronger effect = lower value 0.993 | S. cerevisiae deletion strains, locus YPR163C, strain tif3, stronger effect = lower value 1.01 | S. cerevisiae deletion strains, locus YPR167C, strain met16, stronger effect = lower value 0.995 | S. cerevisiae deletion strains, strain wtn01, stronger effect = lower value 0.993 | S. cerevisiae strains, strain wild type, stronger effect = lower value 1.01
